C diff HTS – inhibitors of Clostridium difficile growth | Clostridium difficile clinical isolate growth, OD600, 24 h; active compounds read low | growth activity, negative = inhibition, % at 16 µg/mL (by protocol) | hit rate 0.25% among 86,000 | AID 1259249;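 active means mean growth activity at or below -80% and every replicate also at or below -80%; inconclusive means mean at or below -80% but some replicate above -80%; inactive means mean growth activity above -80%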;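 further: 0% = DMSO wells and -100% = levofloxacin 16 µg/mL wells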
Pf Dd2 inh – blocks growth of Plasmodium falciparum Dd2 parasites; P. falciparum Dd2 growth, SYBR Green, 72 h; active compounds read low; activity change, % at 10 µM; hit rate 2.3% among 94,000; AID 1159554; in the data active means activity change below about -80%; inconclusive means no clear call, values can overlap the other calls
T cruzi growth-1 – inhibitors of T. cruzi proliferation | T. cruzi beta-gal in NIH3T3, GalScreen luminescence, 90 h | inhibition, % at 8.34 µM | hit rate 5.9% among 77,000 | AID 624255;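 active means mean inhibition above about 93%, with at least 55% of replicates each passing it, limit read from the data, passing the limit was not always enough; inconclusive means only one of those two conditions holds; inactive means neither condition holds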
T cruzi growth-2 – Trypanosoma cruzi proliferation inhibition | shares compounds with T cruzi growth-1 | T. cruzi beta-gal in NIH3T3, GalScreen luminescence, 90 h | hit rate 72% among 5,600 | inhibition, % at 8.35 µM | AID 651739;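 active means mean replicate inhibition above about 95% and at least 55% of replicates individually reaching it, limit read from the data; inconclusive means only one of the two criteria is met; inactive means neither criterion is met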
T cruzi growth-3 – blocks T. cruzi growth in NIH3T3 host cells | shares compounds with T cruzi growth-1 | T. cruzi beta-gal in NIH3T3, GalScreen luminescence, 90 h | inhibition, % at 2.09 µM | hit rate 21% among 5,600 | AID 651740;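 active means mean inhibition above about 95%, with at least 55% of replicates also reaching it, limit read from the data; inconclusive means meets just one of the two conditions; inactive means meets neither condition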;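 further: plate controls were neutral control median for no effect and positive control median for full effect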
3T3 cytotox – kills mouse NIH/3T3 fibroblasts. NIH/3T3 viability, CellTiter-Glo ATP luminescence, 90 h. shares compounds with T cruzi growth-1. hit rate 14% among 5,600. AID 651742. cytotoxicity (signal decrease), % at 8.35 µM;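 active means mean signal decrease across replicates above about 35% based on untreated-well scatter, with enough replicates individually passing, limit read from the data; inconclusive means no rule stated though some were filed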;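 further: 0% = median of neutral control wells and 100% = median of positive control wells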
NIH3T3 tox 2 – cytotoxicity in mouse NIH/3T3 fibroblasts; shares compounds with T cruzi growth-1; NIH/3T3 viability, CellTiter-Glo ATP luminescence, 90 h; inhibition, % at 24.9 µM; hit rate 56% among 5,600;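 active means mean loss of cell viability signal at or above a set limit, and enough replicates individually reaching it; inconclusive means meets only the mean limit or only the replicate share; inactive means meets neither condition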;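 further: 0% = median of neutral control wells and 100% = median of positive control wells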
Numbers without * were called inactive; ? = inconclusive; nt = not tested or not shown. Hits are enriched below; roughly 6.7% of the tested compounds scored in any of these assays.

SMILES | C diff HTS | Pf Dd2 inh | T cruzi growth-1 | T cruzi growth-2 | T cruzi growth-3 | 3T3 cytotox | NIH3T3 tox 2
O=S(=O)(Cc1ccccc1)N1CCCCN2[C@H](CO)[C@@H](c3ccc(C#Cc4ccccc4)cc3)[C@@H]2C1 | 17.1 | -28.9 | 92.4 | nt | nt | nt | nt
C[C@H]1CCCCO[C@H](CN(C)C(=O)Cc2ccccc2)[C@@H](C)CN([C@@H](C)CO)C(=O)c2cc(NC(=O)Nc3ccc4c(c3)OCO4)ccc2O1 | 0.9 | -71.1 | 114.7* | 111.6* | 4.9 | -15.1 | 2.5
C[C@@H]1CCCCO[C@@H](CN(C)CC2CCCCC2)[C@H](C)CN([C@@H](C)CO)C(=O)c2cc(NC(=O)Nc3ccccc3)ccc2O1 | 12.1 | -71.3 | 104.8* | 101.0* | 57.8 | 31.3 | 104.5*
C[C@@H]1CN([C@@H](C)CO)C(=O)Cc2cc(N(C)C)ccc2O[C@@H]1CN(C)Cc1ccc(Cl)c(Cl)c1 | 0.5 | -0.4 | 66.9 | nt | nt | nt | nt
N#C[C@H]1[C@H](c2ccc(-c3cncnc3)cc2)[C@@H](CO)N1C(=O)Cc1ccccc1 | -7.1 | -2.0 | 1.6 | nt | nt | nt | nt
Cc1cccc(S(=O)(=O)N2CCCCN3[C@H](C2)[C@H](c2ccc(C#CC(C)C)cc2)[C@@H]3CO)c1 | -4.1 | -48.1 | 91.9 | nt | nt | nt | nt
COc1cccc(NC(=O)N2CC(=O)N3[C@H](C2)[C@H](c2ccc(C#CCC4CCCC4)cc2)[C@@H]3CO)c1 | 70.1 | -44.0 | nt | nt | nt | nt | nt
O=C(C[C@@H]1C[C@@H]2c3cc(NC(=O)NC4CCCC4)ccc3O[C@@H]2[C@H](CO)O1)NCc1cccc(F)c1 | -6.9 | 14.2 | nt | nt | nt | nt | nt
O=C(C[C@H]1C=C[C@H](NC(=O)c2ccc(F)cc2)[C@@H](CO)O1)NCCc1ccncc1 | nt | 1.5 | -34.2 | nt | nt | nt | nt
CCNC(=O)C[C@H]1CC[C@@H](NS(=O)(=O)c2ccc(F)cc2)[C@H](CO)O1 | 0.4 | -6.6 | nt | nt | nt | nt | nt
COc1ccc(NC(=O)N2[C@@H]3CNC[C@H]2C3c2ccc(-c3ccccc3C)cc2)cc1 (stereo partly specified) | 39.1 | 4.1 | nt | nt | nt | nt | nt
C[C@H](CO)N1C[C@H](C)[C@@H](CN(C)Cc2ccccc2)Oc2cc(C3=CCCCC3)ccc2S1(=O)=O | nt | -57.4 | 115.6* | 100.5* | 101.1* | 45.5* | 105.0*
Cc1noc(C)c1NC(=O)Nc1ccc2c(c1)C(=O)N([C@@H](C)CO)C[C@@H](C)[C@H](CN(C)CC1CCCCC1)OCCCC[C@H](C)O2 | 16.4 | -16.2 | 26.7 | nt | nt | nt | nt
CC(C)C#Cc1ccc2c(c1)O[C@@H](CN(C)C(=O)c1cccc(F)c1)[C@H](C)CN([C@H](C)CO)S2(=O)=O | 21.6 | -69.7 | 102.9* | 102.5* | 38.0 | 56.4* | 62.7*
C[C@@H]1CN([C@@H](C)CO)S(=O)(=O)c2ccc(C#CC3CC3)cc2O[C@@H]1CN(C)C(=O)c1ccccc1 | -2.8 | -16.8 | 94.0 | nt | nt | nt | nt
N#C[C@@H]1N[C@@H](CO)[C@H]1c1ccc(C#CC2CCCC2)cc1 | -1.9 | 16.4 | ? | 70.7 | 8.0 | -25.9 | -0.6
C[C@H](CO)N1C[C@H](C)[C@H](CN(C)C(=O)Nc2ccc(F)cc2)OCCCC[C@H](C)Oc2ccc(NC(=O)c3ccccc3)cc2C1=O | 8.5 | -56.8 | ? | 106.7* | 76.1 | -23.3 | 1.7
COc1ccc(S(=O)(=O)N(C)C[C@@H]2OCCCC[C@H](C)Oc3ccc(NS(=O)(=O)c4ccc(Cl)cc4)cc3C(=O)N([C@H](C)CO)C[C@H]2C)cc1 | -5.9 | -78.5 | nt | nt | nt | nt | nt
C[C@@H]1CN([C@H](C)CO)C(=O)Cc2cc(NC(=O)CCCCCC(=O)Nc3ccccc3N)ccc2O[C@H]1CN(C)S(=O)(=O)c1ccc(Cl)cc1 | nt | -50.8 | -12.6 | nt | nt | nt | nt
C[C@@H]1CCCCO[C@H](CN(C)C(=O)Nc2cccc3ccccc23)[C@@H](C)CN([C@H](C)CO)C(=O)c2cc(NC(=O)Nc3cccc4ccccc34)ccc2O1 | nt | -48.0 | 8.3 | nt | nt | nt | nt
O=C(C[C@H]1C[C@@H]2c3cc(NS(=O)(=O)c4ccc(F)cc4)ccc3O[C@@H]2[C@H](CO)O1)N1CCOCC1 | -1.8 | 22.6 | 16.8 | nt | nt | nt | nt
O=C(N[C@H]1C=C[C@@H](CC(=O)N2CCOCC2)O[C@H]1CO)c1ccc2c(c1)OCO2 | -1.3 | 11.2 | -25.4 | nt | nt | nt | nt
COc1ccccc1CNC(=O)C[C@@H]1C[C@@H]2c3cc(NC(=O)CC4CC4)ccc3O[C@@H]2[C@@H](CO)O1 | -0.5 | -21.6 | 15.6 | nt | nt | nt | nt
O=C(C[C@@H]1C=C[C@@H](NS(=O)(=O)c2ccc(F)cc2)[C@H](CO)O1)N1CCN(c2ccccc2)CC1 | nt | 4.2 | -48.0 | nt | nt | nt | nt
COc1ccc2c3c([nH]c2c1)[C@H](CO)N(C(=O)c1ccncc1)CC31CCN(C(=O)NC(C)C)CC1 | 2.7 | 12.3 | nt | nt | nt | nt | nt
SMILES | C diff HTS | Pf Dd2 inh | T cruzi growth-1 | T cruzi growth-2 | T cruzi growth-3 | 3T3 cytotox | NIH3T3 tox 2
O=C(NC[C@@H]1[C@H](c2ccccc2)[C@H](CO)N1CC1CCCC1)c1ccncc1 | 30.2 | -14.7 | 22.7 | nt | nt | nt | nt
O=C(C[C@H]1CC[C@H]2[C@@H](COC[C@@H](O)CN2S(=O)(=O)c2ccc(Cl)cc2)O1)N[C@@H]1CCN(Cc2ccccc2)C1 | nt | -29.3 | 96.1* | ? | 71.4 | -10.9 | -0.5
OC[C@H]1[C@@H](c2ccc(-c3cccnc3)cc2)[C@H]2CN(CC3CCOCC3)CCCCN21 | -11.3 | -7.7 | -1.8 | nt | nt | nt | nt
C[C@@H]1CN([C@H](C)CO)C(=O)c2cc(NC(=O)Nc3ccc(F)cc3)ccc2O[C@@H](C)CCCCO[C@@H]1CN(C)Cc1ccc(C(F)(F)F)cc1 | nt | -82.2* | 100.1* | 84.3 | 114.4* | 2.8 | 7.8
O=C(C[C@@H]1CC[C@@H]2[C@H](COC[C@@H](O)CN2Cc2ccccc2)O1)NCc1ccccc1Cl | nt | -7.2 | 99.8* | 59.6 | 59.4 | 11.7 | 16.3
Cc1noc(C)c1S(=O)(=O)N(C)C[C@@H]1OCCCC[C@@H](C)Oc2ccc(NS(=O)(=O)c3ccccc3)cc2C(=O)N([C@@H](C)CO)C[C@@H]1C | -0.1 | -44.0 | nt | nt | nt | nt | nt
Cc1ccc(S(=O)(=O)N(C)C[C@@H]2OCCCC[C@H](C)Oc3ccc(NS(=O)(=O)c4ccc(F)cc4)cc3C(=O)N([C@H](C)CO)C[C@@H]2C)cc1 | -0.5 | -58.0 | 108.0* | 97.4* | 71.3 | -19.9 | -0.8
C[C@@H]1CCCCO[C@@H](CN(C)C(=O)Nc2ccc(F)cc2)[C@H](C)CN([C@@H](C)CO)C(=O)c2cc(NC(=O)c3ccccc3)ccc2O1 | 1.7 | -40.0 | 56.6 | nt | nt | nt | nt
CCS(=O)(=O)N1CCCCN2[C@@H](CO)[C@H](c3ccc(C#Cc4ccccc4OC)cc3)[C@@H]2C1 | 60.1 | -14.6 | 114.2* | 110.4* | 94.8 | 24.8 | 82.6*
C[C@H](CO)N1C[C@H](C)[C@@H](CN(C)Cc2ccc(-c3ccccc3)cc2)Oc2c(NS(=O)(=O)c3ccc(Cl)cc3)cccc2C1=O | 14.9 | -9.0 | 36.2 | nt | nt | nt | nt
CCCN1[C@H](C(=O)N(C)C)[C@@H](CO)[C@@H]2Cn3c(ccc(-c4cccc(F)c4)c3=O)[C@@H]21 | 0.3 | 10.2 | 13.1 | nt | nt | nt | nt
